# Results published in a collection of fitness landscapes (doi:10.1016/j.celrep.2020.107928).
# In all, about 81,000 sequences were measured (“one-hybrid fitness for binding parS DNA”: median about -0.17, highest 2% from about 0.51 on). The sample holds the highest values, similar sequences and a random draw of the others, so the mix is not that of the screen.
# B1: Caulobacter ParB omega fusion; a variant is named by its letters at X, in order, B8GW30 (parent)
# chain: MESVVVGEPGMSEGRRGLGRGLSALLGEVDAAPAQAPGEQLGGSREAPIEILQRNPDQPRRTFREEDLEDLSNSIREKGVLQPILVRPSPDTAGEYQIVAGERAWRAAQRAGLKTVPIMVRELDDLAVLEIGIIENVQRADLNVLEEALSYKVLMEKFERTQENIAQTIGKSXSHVANXMRLLXLPDEVQSYLVSGELTAXHARAIAAAADPVALAKQIIEGGLSVRETEALARKAPNLSAGKSKGGRPPRVKDTDTQALESDLSSVLGLDVSIDHRGSTGTLTITYATLEQLDDLCNRLTRGI
# Variants of: B1
# Test: one-hybrid fitness for binding parS DNA (scaled: cognate 1, non-cognate 0); higher = stronger binding
# Settings: with parS DNA site
# Summary of the method: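 In E. coli USO, a HIS3 reporter with its site placed 19 bp from the promoter was used to select Caulobacter ParB variants randomised at four specificity codons. Growth lasted 48 hours at 37°C on histidine-free M9 containing 0.1 mM IPTG and 5 mM 3-AT. Fitness was taken as the log change in variant-to-wild-type read ratio from Illumina sequencing of pre- and post-selection plasmids, rescaled between the non-cognate and cognate sites.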
row,Variant,one-hybrid fitness for binding parS DNA
1,RHNH,≤ 0.2
2,RHDH,≤ 0.2
3,RHDS,0.967
4,RHNS,0.864
5,RHDP,≤ 0.2
6,RHND,≤ 0.2
7,SDHS,≤ 0.2
8,QQDM,≤ 0.2
9,MDNG,≤ 0.2
10,EESV,≤ 0.2
11,LGER,≤ 0.2
12,RQGL,≤ 0.2
13,RCTG,1.02
14,RITP,≤ 0.2
15,RRTG,0.699
16,RRTM,0.351
17,RPTG,≤ 0.2
18,RLTQ,≤ 0.2
19,RLTG,1.03
20,RITD,≤ 0.2
21,RETG,0.249
22,RITG,0.997
23,RLTD,≤ 0.2

row,Variant,one-hybrid fitness for binding parS DNA
1,RRTK,≤ 0.2
2,QTKN,≤ 0.2
3,DQEG,≤ 0.2
4,NHEC,≤ 0.2
5,QCPT,≤ 0.2
6,IMKR,≤ 0.2
7,GAMN,≤ 0.2
8,LESA,≤ 0.2
9,LGIT,≤ 0.2
10,SQRC,≤ 0.2
11,GQLN,≤ 0.2
12,NPSA,≤ 0.2
13,GPFR,≤ 0.2
14,RKTK,≤ 0.2
15,RKTR,≤ 0.2
16,RMTK,≤ 0.2
17,RFTG,0.977
18,DFTG,≤ 0.2
19,RHTG,0.967
20,NFTG,≤ 0.2
21,RHTD,≤ 0.2
22,RMTG,1.02
23,RMTH,0.218

row,Variant,one-hybrid fitness for binding parS DNA
1,RHTK,≤ 0.2
2,RKTG,0.905
3,ARLR,≤ 0.2
4,MAAN,≤ 0.2
5,VTYC,≤ 0.2
6,VAAS,≤ 0.2
7,WVLT,≤ 0.2
8,IAPF,≤ 0.2
9,QMYC,≤ 0.2
10,YLQA,≤ 0.2
11,IPAC,≤ 0.2
12,RTTG,1
13,RSTN,0.461
14,RSTP,≤ 0.2
15,RTTR,≤ 0.2
16,RSTG,1
17,RTTY,0.477
18,VSEV,≤ 0.2
19,PLGR,≤ 0.2
20,SLYF,≤ 0.2
21,HVAN,≤ 0.2
22,SESV,≤ 0.2
23,KMES,≤ 0.2

row,Variant,one-hybrid fitness for binding parS DNA
1,AYKT,≤ 0.2
2,HFLP,≤ 0.2
3,IRCS,≤ 0.2
4,RNVN,≤ 0.2
5,RNKF,0.242
6,RNVH,0.202
7,RNKT,0.819
8,RNKR,≤ 0.2
9,RNVT,0.514
10,NALR,≤ 0.2
11,TTTT,≤ 0.2
12,IISE,≤ 0.2
13,HKNW,≤ 0.2
14,PIET,≤ 0.2
15,ILAD,≤ 0.2
16,RHFS,0.965
17,RHAP,≤ 0.2
18,RHFD,≤ 0.2
19,RHAN,0.371
20,RHFH,≤ 0.2
21,RHAS,0.933
22,LHQT,≤ 0.2
23,RQFY,0.398

row,Variant,one-hybrid fitness for binding parS DNA
1,RQFC,0.816
2,RQAQ,≤ 0.2
3,RQFM,0.279
4,RQAF,0.25
5,RQAC,0.947
6,LNHR,≤ 0.2
7,ERQR,≤ 0.2
8,SWSW,≤ 0.2
9,TRLI,≤ 0.2
10,CQYS,≤ 0.2
11,LSGY,≤ 0.2
12,HRTK,≤ 0.2
13,RLMH,0.291
14,RCMC,0.976
15,RIMC,0.986
16,RRMD,≤ 0.2
17,RPMC,≤ 0.2
18,RDMC,≤ 0.2
19,RRMC,0.625
20,RLMC,0.992
21,RLMP,0.229
22,RRMH,≤ 0.2
23,RIMD,0.234

row,Variant,one-hybrid fitness for binding parS DNA
1,RIMN,0.39
2,IMTG,≤ 0.2
3,GAKE,≤ 0.2
4,CNSF,≤ 0.2
5,GRPA,≤ 0.2
6,CRST,≤ 0.2
7,IKCT,≤ 0.2
8,RKMC,0.897
9,RAMQ,≤ 0.2
10,RMMN,0.435
11,RFMD,≤ 0.2
12,RFMC,0.824
13,RFMN,0.242
14,RKMP,≤ 0.2
15,RAMC,0.956
16,RMMP,≤ 0.2
17,RKMH,≤ 0.2
18,RMMC,0.992
19,RAMR,≤ 0.2
20,TLMF,≤ 0.2
21,GTMC,≤ 0.2
22,LVSA,≤ 0.2
23,ITSK,≤ 0.2

row,Variant,one-hybrid fitness for binding parS DNA
1,DYWG,≤ 0.2
2,THDS,≤ 0.2
3,RKMK,≤ 0.2
4,YPLS,≤ 0.2
5,RTMP,≤ 0.2
6,RSMD,≤ 0.2
7,RSMP,≤ 0.2
8,RHMP,≤ 0.2
9,RSMC,0.928
10,RHMC,0.908
11,RTMN,0.433
12,RHMN,0.389
13,RTMC,0.982
14,AGSI,≤ 0.2
15,PTDS,≤ 0.2
16,FNHS,≤ 0.2
17,TAPE,≤ 0.2
18,GYWS,≤ 0.2
